USP8 inh: inhibitors of human USP8 deubiquitinase; Ubiquitin carboxyl-terminal hydrolase 8 (Homo sapiens), P40818; purified USP8, Ub-rhodamine cleavage fluorescence, 30 min; inhibition, % at 20 µM; 47,000 compounds, 4.2% hits; AID 1645853, 2021
USP17 block: inhibitors of human USP17 deubiquitinase. inhibition, % at 50 µM. 47,000 compounds, 6.5% hits. purified USP17, Ub-rhodamine cleavage fluorescence, 3 h
Target sequence (A8MUK1 whole entry, looked up): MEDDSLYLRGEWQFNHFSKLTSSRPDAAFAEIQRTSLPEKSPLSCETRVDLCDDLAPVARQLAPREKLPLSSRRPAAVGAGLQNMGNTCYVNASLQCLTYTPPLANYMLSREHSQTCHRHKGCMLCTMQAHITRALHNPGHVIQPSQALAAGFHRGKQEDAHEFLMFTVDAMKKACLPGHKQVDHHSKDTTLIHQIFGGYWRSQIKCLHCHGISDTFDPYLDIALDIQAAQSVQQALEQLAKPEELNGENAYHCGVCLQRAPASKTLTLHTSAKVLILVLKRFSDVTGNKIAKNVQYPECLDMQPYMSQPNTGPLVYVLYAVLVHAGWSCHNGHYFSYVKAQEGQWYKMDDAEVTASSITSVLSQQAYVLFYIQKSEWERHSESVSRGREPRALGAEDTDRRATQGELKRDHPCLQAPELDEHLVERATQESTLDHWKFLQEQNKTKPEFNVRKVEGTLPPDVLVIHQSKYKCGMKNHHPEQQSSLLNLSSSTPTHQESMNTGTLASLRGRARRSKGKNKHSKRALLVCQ
USP30 block: inhibitors of human USP30 deubiquitinase | purified USP30, Ub-rhodamine cleavage fluorescence | inhibition, % at 25 µM | 47,000 compounds, 5.3% hits
USP28 block: inhibitors of human USP28 deubiquitinase | purified USP28, Ub-rhodamine cleavage fluorescence, 30 min | inhibition, % at 25 µM | AID 1645857, 2021 | 47,000 compounds, 3% hits | Ubiquitin carboxyl-terminal hydrolase 28 (Homo sapiens), Q96RU2
* = called active by the depositor. Most compounds without a hit are left out; they make up all but 13% or so of the library. Cut-off read from the data, not from the text of the source: active = inhibition above about 30%; inactive = the rest.

Results for CC(Oc1ccccc1Cl)C(=O)Nc1ccc2nsnc2c1 (stereo unspecified) ?
USP8 inh: 36*; USP17 block: 13; USP30 block: 25; USP28 block: 17

Results for O=C(Cn1cnc2cc([N+](=O)[O-])ccc2c1=O)NCc1ccc2c(c1)OCO2 ?
USP8 inh: 39*; USP17 block: 18; USP30 block: -11; USP28 block: 15

Results for COc1cccc2c1C(=O)c1ccc3c(c1C2=O)C(=O)C[C@@H](C)C3 ?
USP8 inh: 0; USP17 block: 30*; USP30 block: -51; USP28 block: 4

What do the screens show for `COc1ccc(-c2nc(-c3nnn(Cc4ccc(F)cc4)c3C)no2)c(OC)c1`?
USP8 inh: 60*; USP17 block: 34*; USP30 block: 66*; USP28 block: 40*

How did CNc1nc(C2CCCCN2C(=O)c2cc3c(C)cccc3[nH]2)nc2c1CCN(C(C)=O)C2 (stereo unspecified) do in these assays?
USP8 inh: 4; USP17 block: -12; USP30 block: -27; USP28 block: -11

Results for O=C(Nc1ccccc1C(=O)OCc1cc(=O)n2ccsc2n1)c1ccc(F)cc1 ?
USP8 inh: -5; USP17 block: -8; USP30 block: -188; USP28 block: -24

What do the screens show for `CCS(=O)(=O)N1Cc2ccccc2CC1C(=O)NCc1ccc2c(c1)OCO2` (stereo unspecified)?
USP8 inh: 39*; USP17 block: 26; USP30 block: -40; USP28 block: 7

How did O=S(=O)(Nc1nc2ccc(S(=O)(=O)N3CCCC3)cc2s1)c1ccc(F)cc1 do in these assays?
USP8 inh: -2; USP17 block: 9; USP30 block: -48; USP28 block: -7

Results for O=C(c1c2c(-c3ccncc3)ncnc2n2ccccc12)N1CCOCC1 ?
USP8 inh: 33*; USP17 block: 1; USP30 block: -77; USP28 block: -25

What do the screens show for `CC(=O)Nc1ccc(S(=O)(=O)NCc2ccc(C(=O)NCCN3CCCCCC3)cc2)cc1`?
USP8 inh: -10; USP17 block: 35*; USP30 block: -123; USP28 block: -6

What do the screens show for `Cc1sc2nc(CN3CCCC3)nc(NCCc3ccc(Cl)cc3)c2c1C`?
USP8 inh: -264; USP17 block: -190; USP30 block: inactive; USP28 block: -235

What do the screens show for `Cc1cc(=O)n(CC(=O)Nc2ccccc2F)c(Nc2ccc(F)cc2)n1`?
USP8 inh: 8; USP17 block: 44*; USP30 block: 83*; USP28 block: 39*

Results for CN(C)c1ncncc1N1CCC(C(=O)NCc2ccccc2)CC1 ?
USP8 inh: -1; USP17 block: 5; USP30 block: 0; USP28 block: 19

How did Cc1ccsc1C1CCCCCN1S(=O)(=O)c1ccccc1F (stereo unspecified) do in these assays?
USP8 inh: 32*; USP17 block: 10; USP30 block: -22; USP28 block: -4

How did Cc1cccc(NC(=O)[C@@H]2CCCN2C2=NS(=O)(=O)c3ccccc32)c1C do in these assays?
USP8 inh: 46*; USP17 block: 35*; USP30 block: 32*; USP28 block: 0

Results for COc1ccccc1/C=C(\C(=O)N1CCN(c2ccccc2)CC1)c1ccccc1 ?
USP8 inh: 4; USP17 block: 7; USP30 block: 35*; USP28 block: 14

Results for CCN(CCCNC(=O)CCc1nnc2n(Cc3ccccc3Cl)c(=O)c3ccccc3n12)c1cccc(C)c1 ?
USP8 inh: 8; USP17 block: 3; USP30 block: 8; USP28 block: -4

Results for Cn1c(=O)c2c(nc(CN3CCOCC3)n2CCc2ccccc2)n(C)c1=O ?
USP8 inh: 5; USP17 block: 3; USP30 block: 32*; USP28 block: 1

How did Cc1ccc(-c2[nH]ncc2CN2CCN(c3ccccc3)CC2)cc1 do in these assays?
USP8 inh: -15; USP17 block: -21; USP30 block: -5; USP28 block: 11

Results for CCOc1ccc2c(c1)c(=O)c1cccnc1n2Cc1ccccc1C ?
USP8 inh: 25; USP17 block: 16; USP30 block: 17; USP28 block: 8

How did CCC1CN(S(=O)(=O)c2ccc3c(c2)NC(=O)CCS3)c2cc(C)ccc2O1 (stereo unspecified) do in these assays?
USP8 inh: 1; USP17 block: 20; USP30 block: 43*; USP28 block: 13

How did COc1ccc2c(c1)CCc1c-2n[nH]c1-c1nc(-c2ccccn2)no1 do in these assays?
USP8 inh: -12; USP17 block: 33*; USP30 block: -58; USP28 block: -28

How did O=C(Nc1ccccc1)C1COc2ccccc2C1 (stereo unspecified) do in these assays?
USP8 inh: 0; USP17 block: 32*; USP30 block: 29; USP28 block: 7

What do the screens show for `CCOCCCNC(=O)C1(C)CCC(=O)N1c1cccc2ccccc12` (stereo unspecified)?
USP8 inh: 2; USP17 block: 4; USP30 block: -8; USP28 block: 1

Results for COc1ccc(-c2nc(-c3cccc(-c4ccn[nH]4)c3)no2)cc1F ?
USP8 inh: -9; USP17 block: 9; USP30 block: -38; USP28 block: -11

How did Clc1cccc(-c2nnc(CN3CCN(c4ccccc4)CC3)o2)c1 do in these assays?
USP8 inh: -19; USP17 block: -6; USP30 block: -5; USP28 block: 0

What do the screens show for `O=C(COC(=O)c1cc(S(=O)(=O)N2CCCC2)ccc1O)NC(c1ccccc1)c1ccccc1`?
USP8 inh: -10; USP17 block: 8; USP30 block: 15; USP28 block: 0

How did Cc1cc(C(=O)NCC2CCCO2)n(-c2ccccc2)n1 (stereo unspecified) do in these assays?
USP8 inh: -7; USP17 block: 2; USP30 block: -4; USP28 block: -8

What do the screens show for `CCc1ccccc1NC(=O)N1CCC2(CC1)Nc1ccccc1-n1cccc12`?
USP8 inh: 17; USP17 block: 45*; USP30 block: 3; USP28 block: 11

What do the screens show for `Cc1ccccc1-c1noc(-c2ccccc2OCC(=O)NC(C)C)n1`?
USP8 inh: 13; USP17 block: 62*; USP30 block: 49*; USP28 block: 14

How did O=C(Cn1c(=O)n(Cc2ccco2)c(=O)c2ccc(Cl)cc21)NCC1CCCO1 (stereo unspecified) do in these assays?
USP8 inh: 11; USP17 block: 9; USP30 block: 14; USP28 block: 15

How did CCCCCOC(=O)Cn1c(=O)c2c(nc(Br)n2Cc2ccc(Cl)cc2)n(C)c1=O do in these assays?
USP8 inh: 1; USP17 block: -20; USP30 block: 7; USP28 block: 1

How did Cc1ncc(-c2nc(-c3ccccc3)cs2)c(=O)n1CC(=O)Nc1c(F)cccc1F do in these assays?
USP8 inh: -13; USP17 block: -119; USP30 block: -431; USP28 block: -196

What do the screens show for `COC(=O)c1cc2c(ccn2C)n1Cc1ccccc1OC`?
USP8 inh: 70*; USP17 block: 19; USP30 block: -207; USP28 block: -27

What do the screens show for `O=C(NC1CCN(Cc2ccccc2)CC1)c1[nH]nc2c1COc1ccccc1-2`?
USP8 inh: 6; USP17 block: 19; USP30 block: 8; USP28 block: 67*
